From PubChem BioAssay (EPA / NIEHS)
Activity calls are given as the source filed them. How the source made its calls: active means hit-call score of the fitted dose curve at least 0.9, where 1 is the maximum; inactive means score below 0.9.

Test: ATG_M_32_CIS: Attagene CIS-FACTORIAL HepG2 Assay for M32 Transcription Factor (Internal Marker) (AID 2282949);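 further: background control marker of the multiplexed CIS panel rather than a real target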
Settings: HepG2 Attagene cis-factorial M32 reporter, mRNA; actives raise or lower the signal
How it was run: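 HepG2 human liver cells transiently transfected with cis-promoter-driven multiple reporter transcription units, dosed 24 h. Reporter mRNA quantified by RT-PCR, FAM-labelled primer extension, HpaI digest and capillary electrophoresis; bidirectional fit versus DMSO baseline.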

outcome, inactive:
O=c1cc(-c2ccccc2)oc2ccc3ccccc3c12
O=C(Nc1ccc(Cl)c(Cl)c1)c1cc(Cl)cc(Cl)c1O
c1ccc2c(c1)CCC2
O=C1Cc2ccccc2N1c1c(Cl)cccc1Cl
Clc1ccc(Nc2nnc(Cc3ccncc3)c3ccccc23)cc1
Brc1cc(Br)c(Oc2c(Br)cc(Br)c(Br)c2Br)cc1Br
C=CC(=O)OCCC(F)(F)C(F)(F)C(F)(F)C(F)(F)C(F)(F)C(F)(F)F
O=C(C=C(O)C(F)(F)F)C(F)(F)F
Nc1cc(Cl)c(-c2cc(Cl)c(N)cc2Cl)cc1Cl
CCC(=O)C=Cc1ccc(OC)cc1
COC(O)c1ccccc1 (centres undefined)
CC1CCC(C(=O)O)CC1 (centres undefined)
CC1CNCC(C)O1 (centres undefined)
Cc1ccc(N=Nc2c(O)ccc3ccccc23)c(C)c1
Nc1ccc(O)c(C(=O)O)c1
Cc1[nH]nc2c1N=C(c1ccccc1Cl)c1cc([N+](=O)[O-])ccc1N2
O=C(O)C(=O)O
CCc1cccc(CC)c1N(COC)C(=O)CS(=O)(=O)O
Clc1ccc2c(Cl)ccnc2c1
COC1=CC(=O)C[C@@H](C)[C@]12Oc1c(Cl)c(OC)cc(OC)c1C2=O
O=C(Nc1cccc([N+](=O)[O-])c1)c1cc2ccccc2cc1O
CCc1cccc(CC)c1NC(=O)C(=O)O
O=CC(F)(F)C(F)(F)C(F)(F)F
CCCCCCc1ccc(N)cc1
